Experimental data taken from PubChem BioAssay AID890 (National Center for Advancing Translational Sciences (NCATS), 2007).
Several values for one entry are separate records, joined by “and”; a condition that tells them apart may be missing. Equal entries are not always repeated. Activity calls are given as the source filed them. Where a call stands in place of a potency, no number is given. Calls follow the shape of the dose curve; as a rule, active = well fitted activation curve with a large enough effect; inactive = flat fitted curve, though single readings scatter.

Experiment: Confirmation Concentration-Response Assay for Epigenetic Modulators
Summary of the method: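 Read-out is the number of GFP-positive cells, counted by laser-scanning cytometry as 20 to 120 um fluorescent objects following washing. Compounds were incubated 30 hours at 37 C with c127i murine cells harbouring a silenced CMV-GFP locus.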

## CCNc1nc(NCC)nc(-n2nc(C)cc2C)n1
  Potency: inactive

## Oc1ccc(COCc2ccccc2)c2cccnc12
  Potency: inactive

## O=C(CSc1cccc2cccnc12)Nc1ccccc1
  Potency: inactive

## CC(C)C(=O)NC(c1ccco1)c1ccc2cccnc2c1O (centres undefined)
  Potency: 7.57 µM (active) and 4.6 µM (active)
